Results: publication PMC4336329 (PLoS ONE, 2015)
Hit rate of the full screen: of about 310,000 compounds, about 14,000 (4.5%) showed an effect of 50% or more. The effect is printed as a negative number. Many of the other results were omitted from the sample, so strong results are more common in it than they were.

Molecular target: human ether-à-go-go-related gene (hERG) potassium channel (human, UniProt Q12809)
Experiment: primary screen, population patch clamp on CHO cells stably expressing hERG; higher = less effect of the substance
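Further: peak tail current of the secondary pulse compared with the same well before compound.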

human ether-à-go-go-related gene (hERG) potassium channel, sequence (Q12809 whole entry, looked up): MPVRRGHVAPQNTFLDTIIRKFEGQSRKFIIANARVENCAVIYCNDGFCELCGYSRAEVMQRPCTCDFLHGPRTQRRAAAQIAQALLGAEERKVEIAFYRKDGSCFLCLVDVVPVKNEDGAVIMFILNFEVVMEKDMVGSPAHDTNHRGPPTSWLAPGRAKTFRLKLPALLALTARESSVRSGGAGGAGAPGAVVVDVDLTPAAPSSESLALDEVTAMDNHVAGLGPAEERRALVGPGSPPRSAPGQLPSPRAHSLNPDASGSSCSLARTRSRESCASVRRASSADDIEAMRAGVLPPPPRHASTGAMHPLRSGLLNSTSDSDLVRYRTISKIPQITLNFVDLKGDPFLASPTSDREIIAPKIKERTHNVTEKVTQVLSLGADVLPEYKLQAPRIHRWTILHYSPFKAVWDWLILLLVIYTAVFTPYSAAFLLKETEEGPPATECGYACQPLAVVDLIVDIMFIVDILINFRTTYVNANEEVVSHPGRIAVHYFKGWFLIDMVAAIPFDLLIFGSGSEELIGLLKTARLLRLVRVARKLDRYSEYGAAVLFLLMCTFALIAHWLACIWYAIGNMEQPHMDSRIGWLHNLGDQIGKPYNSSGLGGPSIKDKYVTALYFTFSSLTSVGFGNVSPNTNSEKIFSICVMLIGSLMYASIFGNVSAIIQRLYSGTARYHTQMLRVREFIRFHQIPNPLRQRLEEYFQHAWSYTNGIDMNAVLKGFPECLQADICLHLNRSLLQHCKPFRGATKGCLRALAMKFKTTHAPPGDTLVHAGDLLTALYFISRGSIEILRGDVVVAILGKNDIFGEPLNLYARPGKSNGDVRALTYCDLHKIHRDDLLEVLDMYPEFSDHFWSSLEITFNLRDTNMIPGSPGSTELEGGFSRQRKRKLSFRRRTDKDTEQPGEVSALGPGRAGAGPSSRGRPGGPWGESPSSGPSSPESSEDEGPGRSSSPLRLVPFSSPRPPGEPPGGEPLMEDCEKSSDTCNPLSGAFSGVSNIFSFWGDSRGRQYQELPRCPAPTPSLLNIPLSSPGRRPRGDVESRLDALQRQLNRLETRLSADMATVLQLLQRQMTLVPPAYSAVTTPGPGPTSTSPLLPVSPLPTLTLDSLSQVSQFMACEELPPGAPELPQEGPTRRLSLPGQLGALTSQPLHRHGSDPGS

Compound | hERG current change (%, negative = inhibition) at 10uM [%]
COc1cccc(CC2(CO)CCCN(CC3=Cc4cc(OC)ccc4OC3)C2)c1 (stereo not shown) | -21.5
O=C(CSc1cccc2cccnc12)N1CCCC1 | 12
O=C(CN1CCOCC1)Nc1cccc(C(F)(F)F)c1 | -3
CCOc1ccc2nc(C)cc(Nc3ccc(N4CCOCC4)cc3)c2c1.Cl | -73
O=C(CCCCCn1c(SCC(=O)c2ccccc2)nc2ccccc2c1=O)NCc1ccco1 | 10.8
CCOc1ccccc1NC(=O)c1cccc2c1C(=O)N(C1CCCCC1)C2 | 9.57
O=C1CSC(c2ccc([N+](=O)[O-])cc2)N1C1CCCCC1 (stereo not shown) | -47.4
O=S(=O)(c1ccc(F)cc1)N1CCC(O)(c2ccc3c(c2)OCO3)CC1 | -42
Cc1cc(S(=O)(=O)NCC(c2ccc3c(c2)OCO3)N2CCOCC2)ccc1F (stereo not shown) | -20.7
CCN1CC(CN(C)Cc2cn(-c3cccc(C)c3)nc2-c2cccc(F)c2)CC1=O (stereo not shown) | -31.7
COc1ccc(/C=C/C(=O)OCC(=O)Nc2cc(C(N)=O)cc(C(N)=O)c2)cc1 | 18.2
Cc1cc(=O)n(C)c(=O)n1CCCCCN1CCCC1.O=C(O)C(=O)O | 5.16
CCC(C)[C@H](NC(=O)OC(C)(C)C)C(=O)N/N=C/c1ccc2nccnc2c1 (stereo partly shown) | -13.8
O=C(NCCc1cn[nH]c1)C1CCC(=O)N(CCc2cccc(F)c2)C1 (stereo not shown) | 25.1
CCOC(=O)C1CCN(C(=O)COC(=O)COc2ccc(Cl)cc2)CC1 | 13.3
COc1ccc(NS(=O)(=O)c2ccc(C(=O)N3CCN(Cc4ccccc4)CC3)cc2)cc1 | -17.1
O=C(O)CSCC(=O)Nc1cccc(C(F)(F)F)c1 | -6.67
COc1ccc(OC)c(C(=O)c2coc3ccc(O)c(CN(C)C)c23)c1.Cl | -12.7
Nc1ccccc1SSc1ccccc1N | 27.7
CCCCSc1nnc(C)c(=O)[nH]1 | 3.25
COc1ccc(CN2CCN(Cc3ccccc3F)CC2)c(OC)c1.O=C(O)C(=O)O | -68.5
CC1CCCN1CC#CC(O)(c1ccccc1)c1ccccc1.Cl (stereo not shown) | -60.7

Compound | hERG current change (%, negative = inhibition) at 10uM [%]
COc1cc(C=O)ccc1OS(=O)(=O)c1ccccc1[N+](=O)[O-] | 4.1
COc1cccc(N2C(=O)CC(N3CCc4ccccc4C3)C2=O)c1 (stereo not shown) | 13.1
Cc1c(C(=O)N(CC(C)C)c2c(N)n(Cc3ccccc3)c(=O)[nH]c2=O)sc2nc3n(c(=O)c12)CCC3 | 7.27
Cc1ccc(C(=O)N2CCC(C)CC2)cc1C | 8.09
Cc1ccccc1-n1ncc2c1CC(C)(C)CC2NC(=O)CCC1=NNC(=O)CC1 (stereo not shown) | -75.9
CN(C(=O)COC(=O)c1ccc2c(=O)n3c(nc2c1)CCC3)C1CCS(=O)(=O)C1 (stereo not shown) | 10.5
NS(=O)(=O)c1ccc(NC(=O)c2cc(-c3cc(Cl)ccc3O)n[nH]2)cc1 | 15.7
CCCCCNc1nc(N2CCCC2)c2c(c1C#N)CCN(C)C2 | -72.8
O=C(C1CCN(Cc2ccc(OCc3ccccc3)cc2)CC1)N1CCCC1 | -47.1
CC(Oc1ccc(Br)cc1)C(=O)NNC(=O)CCN1CCN(c2ccccc2)CC1 (stereo not shown) | -61.9
CCOc1ccc(Nc2cc(C)nc3c(C)cccc23)cc1 | -45.6
CC(=O)N1c2ccc(S(=O)(=O)NCCc3ccc(S(N)(=O)=O)cc3)cc2CC1C (stereo not shown) | 13
CCOC(=O)C1(Cc2cccc(OC)c2)CCN(CC(O)CO)CC1 (stereo not shown) | -4.39
COc1ccccc1CCNC(=O)CCC(=O)N1CC2C[C@@H](C1)Cn1c2cccc1=O | 6.31
O=C(/C(=C(/[O-])c1ccccc1)[n+]1ccccc1)c1ccc([N+](=O)[O-])cc1 | 6.47
O=[N+]([O-])c1ccc(-c2cnc(NO)nc2)cc1 | -28
Nc1ccc2nc(-c3ccccc3)sc2c1 | 23.4
Cc1ccc(/C(=C\CN2CCCC2)c2ccccn2)cc1.Cl | -55.4
COCCCN1C(=O)c2ccccc2C1C(=O)NC1CCCCCC1 (stereo not shown) | -2.83
FC(F)(F)c1cnc(Sc2ncn[nH]2)c(Cl)c1 | 4.22
COc1ccc(CCn2c(N)c(C#N)c3nc4ccccc4nc32)cc1OC | 4.14
CCCCn1c(SCc2c(C)noc2C)nc2cc(S(N)(=O)=O)ccc21 | -43.1

Compound | hERG current change (%, negative = inhibition) at 10uM [%]
Cc1ccc(C)c2c(SC(C)C(=O)NCc3ccco3)nc(-c3ccccc3)nc12 (stereo not shown) | -64.7
CCc1ccc(NC(=O)CSc2nc3ccccc3c(=O)n2CCN2CCOCC2)cc1 | -67.6
NC(N)=Nc1nc(-c2ccccc2)c2ccccc2n1 | -40.1
CCCNC(=O)CCn1c(-c2ccc(C)cc2)cc(C(=O)OCC)c1C | -6.08
Cc1sc2ncnc(N/N=C/c3ccccc3O)c2c1C | -1.58
O=[N+]([O-])c1cc(C(F)(F)F)ccc1N1CCN(S(=O)(=O)c2ccc3ccccc3c2)CC1 | 9.11
OCCCc1nc2ccccc2n1CCOc1ccccc1 | -5.7
O=C(Cn1ncc2c([nH]c3ccccc32)c1=O)NCC1CCN(Cc2ccc(F)cc2)CC1 | -66
CCC(=O)NCCc1nc2ccccc2[nH]1 | 1.08
CCCNC(=O)COc1ccc2c(=O)c(Oc3ccccc3F)coc2c1 | -61.6
COc1ccc(CCNC(=O)c2cnc3n(c2=O)CCS3)cc1OC | -5.87
Cc1nn(-c2ccccc2)c(C)c1CN(C)C(=O)c1ccc(S(=O)(=O)NCc2ccco2)cc1 | -21.2
CC(C)OCCCn1c(=NC(=O)c2ccncc2)c(C#N)cc2c(=O)n3ccccc3nc21 | -74.2
CC1(C)CC(=O)C(C=NCC(N)=O)=C(O)C1 | -19.5
CCCC(=O)Nc1cccc(C(=O)Nc2ccccc2OCC)c1 | -14.7
CCN(CCNC(=O)C1CCCN(Cc2nc(-c3ccc(OC)cc3)oc2C)C1)c1ccccc1 (stereo not shown) | -28.1
O=C(C1CCN(S(=O)(=O)c2cccc3nsnc23)CC1)N1CCCCC1 | 2.03
O=C(NCC1CCCO1)c1ccc[nH]1 (stereo not shown) | 12.3
CCCN(CCC)CC(O)COc1ccccc1C(=O)Nc1ccccc1.Cl (stereo not shown) | -68.2
NC(=O)Cn1cc(C(=O)COc2ccccc2)c2ccccc21 | -3.45
O=C(c1ccc(Cn2cc(Cl)cn2)cc1)N1CCN(c2ccccc2)CC1 | -58.4
CCOc1ccc(CCNC(=O)COC(=O)C2CCN(c3ccc(C(F)(F)F)cn3)CC2)cc1OCC | -10.9

Compound | hERG current change (%, negative = inhibition) at 10uM [%]
O=C(NCc1ccncc1)C(=O)C1C(=O)Nc2ccccc21 (stereo not shown) | 11.6
Cc1ccc(F)cc1NC(=O)N1CCCN(c2ccc(C(F)(F)F)cn2)CC1 | -43.3
OC(COc1ccc2ccccc2c1Cl)CN1CCOCC1 (stereo not shown) | -24.5
O=C(Oc1ccc2c3c(c(=O)oc2c1)CCC3)c1ccco1 | -1.09
COc1cc(C)ccc1OCCOCCN(C)Cc1ccccc1.O=C(O)C(=O)O | -32.8
O=C(NCCN1CCOCC1)/C(=C/c1ccc(F)cc1)NC(=O)c1ccccc1 | -67.8
CCN(CC)CCN(C(=O)c1ccc(C(=O)c2ccccc2)cc1)c1nc2ccc(OC)cc2s1.Cl | -45.9
C/C(=N/NS(=O)(=O)c1cccc([N+](=O)[O-])c1)c1c[nH]c2ccccc12 | 13
Cc1ccc(CNC(=O)CCc2c(C)nc3c(c(C)nn3-c3ccc(C)cc3)c2C)cc1 | 10.1
COc1cc(CNc2nc(C)c([N+](=O)[O-])c(C)c2C#N)cc(OC)c1 | 10.8
Cc1cccc(-n2nnnc2SCC(=O)Nc2ccc(N3CCN(C)CC3)cc2)c1 | -55
O=C(NCCc1ccc(Cl)cc1)c1nnc(Cc2ccc(Cl)cc2)o1 | 10.1
Cc1ccc(CN2CCN(CC(=O)NCCCN3CCN(c4ccc(F)cc4)CC3)C2=O)cc1 | -66
COc1cccc(CN(C)C(=O)c2cc(COc3ccc(-n4cncn4)cc3)on2)c1 | -79.9
COc1cc2c(cc1OC)C(C)N(C(=O)/C=C/c1cc(OC)c(OC)c(OC)c1)CC2 (stereo not shown) | 7.57
CCC(C)NC(=O)CSc1nc2c(sc3ccccc32)c(=O)n1CCCN1CCOCC1 (stereo not shown) | -53.4
CCC1CCc2sc(C(=O)N(C)CC(=O)Nc3ccc(OC)cc3)cc2C1 (stereo not shown) | -18.2
CC(C)Oc1cccc(C(=O)NC(=S)Nc2ccc3c4c(cccc24)CC3)c1 | 14.9
O=C(NCCN1C(=O)S/C(=C\c2ccc(Cl)c(Cl)c2)C1=O)C1COc2ccccc2O1 (stereo not shown) | -9.28
C1=CCC(CN2CCNCC2)CC1.O=C(O)C(F)(F)F (stereo not shown) | 9.96
c1cnc2ccc(C(c3nnnn3C3CCCCC3)N3CCN4CCCC4C3)cc2c1 (stereo not shown) | -109
O=C(CN(Cc1ccc(Br)cc1)S(=O)(=O)c1ccccc1)NCc1cccnc1 | -17.2
